This assay deals with MDA-MB-468 breast. Put plainly: NCI-60 one-dose screen, 48 h (100 = growth as untreated, 0 = no growth, -100 = all killed). Conditions: 10 µM unless noted.

“And” between values parts separate entries of the source, which are not always exact repeats. Equal entries are not always repeated. The panel holds about 83,000 compounds, 20% with a hit somewhere; the sample as a whole holds those more often.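 Each cell line was grown in a 96-well plate and treated with one concentration of compound for 48 hours. Values below 10 were considered active.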 Unmarked numbers belong to inactive results. The source made the active and inactive calls.

For `COc1ccc(Oc2nc(Nc3ccc(N4CCOCC4)cc3)ncc2NC(=O)c2cc(OC)cc(OC)c2)cc1`, the growth was 86.6%.

Turning to `O=C(CSc1nc2ccc([N+](=O)[O-])cc2[nH]1)Nc1ccc([N+](=O)[O-])cc1`, the growth is -12.4% (active).

On to `CNc1ccc(Br)cc1-c1n[nH]c(=O)[nH]c1=O`, for which the growth was 120%.

For the compound `CC/C(=C(/c1ccc(Cl)cc1)c1ccc(OCCN)cc1)c1ccccc1`, the growth was 88.8%.

In the case of `Cc1cc(-c2ccc(NS(=O)(=O)c3ccccc3)c(C)c2)ccc1NS(=O)(=O)c1ccccc1`, the growth was 80.4% and 101%.

Regarding `Cc1ccc(C(=O)Nc2ccc(CN3CCN(C)CC3)c(C(F)(F)F)c2)cc1C#Cc1cnc2cccnn12`, the growth was -85.9% (active).

On to `O[C@@H](c1cc(C(F)(F)F)nc2c(C(F)(F)F)cccc12)[C@H]1CCCCN1`, for which the growth is 42.6%.

Regarding `CCN(CC)CCO/N=C1\CC(c2ccc(OC)c(OC)c2)Oc2ccccc21` (stereo not given), the growth is 80.1%.

Take `CCCCCCC(C(=O)OCC)(C(=O)OCC)C1CCCCCC1`: the growth is 112%.

With `O=C(O)CCNC1CCCCC1`, the growth is 93.1%.

`CCc1nn2c(C)cc(C)nc2c1Cc1ccc(/C=C/CN2CCN(CCOCCOCCN3CCN(C/C=C/c4ccc(Cc5c(CC)nn6c(C)cc(C)nc56)cc4)CC3)CC2)cc1`: the growth is -6.16% (active).

For the compound `COc1ncc(-c2ccc3nccc(C#CCCCCC(=O)O)c3c2)cc1NS(=O)(=O)c1ccc(F)cc1F`, the growth was -29.4% (active).

For `O=S(O)c1cc(Cl)cc(Cl)c1OCc1ccccc1`, the growth is 84%.

On to `COc1nc2c(c(=O)[nH]1)C(c1ccc(Oc3ccnc4cc(Cl)ccc34)c(OC)c1)C=C(c1cc(OC)c(OC)c(OC)c1)N2` (stereo not given), for which the growth was 92.1%.

As for `Cc1oc2c(C(=O)N/N=C\c3ccc(O)cc3O)c[nH]c2c1C`, the growth is -11.8% (active).

Consider `Nc1nnc2cc(Cl)ccc2n1`, for which the growth was 101%.

With `c1cncc(CNc2ccccc2-c2nnc(Nc3ccc4c(c3)OCCO4)o2)c1`, the growth is -0.422% (active).

`N#Cc1c2c(c(N)[nH]c1=O)C(=O)NC2(O)c1ccccc1` (stereo not given): the growth was 104%.

Turning to `CC(C)c1ccc(C(=O)OCCCl)cc1`, the growth is 111%.

Take `Clc1ccc2[nH]cc(-c3cncn3CCc3ccccc3)c2c1`: the growth was 7.96% (active).

Take `CSc1oc(C)nc1[P+](c1ccccc1)(c1ccccc1)c1ccccc1`: the growth is -4.41% (active).

On to `C#CCNC(=S)N/N=C(\C)c1ccccn1`, for which the growth was -31.4% (active).

With `Cc1ccc(N=Nc2ccccc2)cc1`, the growth was 95.2%.

Regarding `Nc1ccccc1NS(=O)(=O)c1ccc(Cl)cc1`, the growth is 99.1%.

Take `CCOC(=O)Nc1ccc2c3c(cccc13)-c1ccccc1-2`: the growth is -11.5% (active).

As to `O=c1nc2oc3ccc4ccccc4c3cc-2s1`, the growth is -3.68% (active).

As for `Cc1ccc(-c2nc3nc(-c4ccccc4)nc(N4CCCN(S(C)(=O)=O)CC4)c3o2)cc1`, the growth was 121%.

On to `COc1cccc(NC(=O)c2sc3nc4c(cc3c2N)CCCC4)c1`, for which the growth was 9.67% (active).

Consider `COc1ccc(C(=O)c2cc(C)c(OC)c(C)c2)c(OC)c1N(C(=O)C(Cl)Cl)C(=O)C(Cl)Cl`, for which the growth is 21.6%.

With `O=C1c2cc3c(cc2-c2c1c1ccc(Cl)cc1c(=O)n2C[C@H](O)CO)OCO3`, the growth was -53.8% (active).

Take `CC[C@]12C=CCN3CC[C@@]4(c5cc(NC(=O)CCC(=O)OCc6cn(Cc7ccc(F)cc7)nn6)c(OC)cc5N(C)[C@H]4[C@@](O)(C(=O)OC)[C@@H]1OC(C)=O)[C@@H]32`: the growth was 104%.

For the compound `O=[N+]([O-])c1cc(Cl)cc(Cl)c1O`, the growth was 104%.

Consider `CN(C)c1ccc2cc(-c3ccccc3F)c(N)nc2c1`, for which the growth is 25.6%.

As to `O=[N+]([O-])c1cccc(-c2nc3sccn3c2-c2ccnc(NCCCNS(=O)(=O)c3ccc(Cl)cc3)n2)c1`, the growth was 13.1%.

On to `CC1(C)CC([P+](c2ccccc2)(c2ccccc2)c2ccccc2)=NN1`, for which the growth was -12.9% (active).

As for `O=C1c2c(O)cc(O)cc2OC(c2ccc(O)c(O)c2)C1O` (stereo not given), the growth was 112%.

Take `O=C(CN1C(=O)/C(=C/c2ccco2)SC1=S)NCCc1c[nH]c2ccc(F)cc12`: the growth is 105%.

As for `CCOC(=O)c1ccc2c(c1)c1c(C)c3ccncc3c(C)c1n2C`, the growth was 5.19% (active).

Consider `Cc1nc(N)sc1-c1csc(Nc2ccc(C(F)(F)F)cc2)n1`, for which the growth is -28.9% (active).

For the compound `C=CN(C(=O)N1CCN(c2cc3c(cc2F)c(=O)c(C(=O)O)cn3C2CC2)CC1)c1nc(-c2ccc(C)cc2)cs1`, the growth was 44.4%.

Source of the values: PubChem BioAssay (NCI).
